According to the supplement of paper PMC3334620:
Over roughly 33,000 sequences, “E-score (-0.5 to 0.5)” has its median near -0.054; the highest 2% begin near 0.35. The full list was thinned out, with the highest values kept by preference.

Biological target: T1, Stb5 (UniProt P38699)
T1 sequence: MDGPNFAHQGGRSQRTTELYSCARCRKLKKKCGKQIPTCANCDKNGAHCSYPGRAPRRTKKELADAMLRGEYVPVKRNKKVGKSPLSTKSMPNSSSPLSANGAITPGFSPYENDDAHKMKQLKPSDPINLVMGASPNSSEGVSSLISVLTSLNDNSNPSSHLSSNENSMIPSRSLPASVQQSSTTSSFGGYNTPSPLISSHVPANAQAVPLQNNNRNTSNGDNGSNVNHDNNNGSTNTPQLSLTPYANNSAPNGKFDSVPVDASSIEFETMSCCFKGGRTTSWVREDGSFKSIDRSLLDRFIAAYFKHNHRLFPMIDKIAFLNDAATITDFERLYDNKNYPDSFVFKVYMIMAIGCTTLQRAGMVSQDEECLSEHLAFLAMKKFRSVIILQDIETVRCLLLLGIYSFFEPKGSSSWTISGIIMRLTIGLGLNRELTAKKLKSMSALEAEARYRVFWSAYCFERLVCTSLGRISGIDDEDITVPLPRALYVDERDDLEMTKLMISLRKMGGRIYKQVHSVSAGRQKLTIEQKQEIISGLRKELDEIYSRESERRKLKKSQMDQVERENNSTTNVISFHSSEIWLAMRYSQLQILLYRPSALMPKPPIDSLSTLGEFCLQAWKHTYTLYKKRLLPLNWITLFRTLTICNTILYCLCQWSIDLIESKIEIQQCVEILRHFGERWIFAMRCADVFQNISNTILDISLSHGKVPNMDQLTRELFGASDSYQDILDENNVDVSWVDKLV
Assay: PBM E-score (8-mer binding enrichment) (E-score (-0.5 to 0.5)); higher = stronger / more preferred TF binding
Settings: protein concentration: 200 nM; construct: GST-full length
Summary of the method: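 Using PURExpress in vitro transcription/translation, GST-tagged yeast transcription factors were made in full-length or DNA-binding-domain form. These were applied at about 100-200 nM to double-stranded universal all-10-mer Agilent arrays, and bound protein was detected with fluorescent anti-GST. Scans were normalised with masliner before the Universal PBM Analysis Suite assigned E-scores to ungapped eight-base words pooled with their reverse complements.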

Row | Sequence | PBM E-score
1 | CATAAAGC | -0.0703
2 | AGCTTTAG | -0.226
3 | CGGATCCG | 0.124
4 | CTGCTATA | 0.0793
5 | ATATCACC | 0.436
6 | ATGAACCA | -0.252
7 | CATCCCCG | 0.264
8 | GCAAGCCC | 0.117
9 | CGGCGCTA | 0.447
10 | CGCTGTTA | 0.445
11 | AGCCGATA | 0.0102
12 | GGACGGAC | 0.359
13 | CCCCCCCG | -0.255
14 | CACCGTCA | 0.333
15 | GCTATTGA | 0.168
16 | CCAAGTAG | -0.293
17 | CATCCCGA | 0.1
18 | CGGAATTA | 0.417
19 | CTCGTCCA | -0.102
20 | GACCGATC | 0.323
21 | CCGCGCCG | 0.288
22 | AATGTGCA | -0.241
23 | AGACCAGC | -0.285
24 | AAGTACCA | -0.0936
25 | AAGCCGCT | 0.134

Row | Sequence | PBM E-score
26 | GCCGCGGC | 0.331
27 | CCCCCAAG | -0.233
28 | CAGCGTAG | -0.0828
29 | CAGTGCGC | -0.135
30 | GCACGGGC | 0.2
31 | TCCAACAA | -0.129
32 | AGGTCCCA | -0.357
33 | AGTAGTTG | -0.0997
34 | AATATCCA | -0.00669
35 | GAACCCGC | 0.199
36 | CGCGTCAC | -0.194
37 | AGAGTTTA | -0.0332
38 | GCACCGCC | 0.377
39 | CTATCCGC | 0.0573
40 | AATGACTC | -0.235
41 | CACATCCG | 0.0898
42 | TAGACCAA | -0.239
43 | GCAAAAGA | -0.0404
44 | ACAATGAA | -0.0923
45 | CGGACCGC | 0.298
46 | AGTCCGCG | 0.339
47 | AAACCGAA | -0.0132
48 | GCACTGGC | -0.0607
49 | ATTACCGC | 0.419
50 | ATGCCGCC | 0.423

Row | Sequence | PBM E-score
51 | TAGTCGAA | -0.0837
52 | CAGCGGAA | 0.164
53 | AAGCGGCA | 0.344
54 | GGCCCGAC | 0.358
55 | ACCTCCAG | -0.188
56 | CGGATTTC | 0.223
57 | AGGTATTA | 0.212
58 | ACGTACCC | 0.0314
59 | CCCATTAG | -0.361
60 | AGGCGCTA | 0.0525
61 | ACGGACCG | 0.297
62 | CGCAGTTA | 0.359
63 | AGACTCCA | -0.139
64 | TCCGCCGA | 0.346
65 | CATACCGC | 0.307
66 | GACACCGA | 0.442
67 | GGTGCTCA | 0.0877
68 | AATCCCAT | -0.042
69 | ATCTGGCC | 0.0703
70 | AGGGCCGA | 0.354
71 | ACTCCGAA | 0.328
72 | CACGCCGG | 0.268
73 | CCGACCGG | 0.382
74 | ACGGGGAG | 0.202
75 | AGCGGGAG | 0.0448

Row | Sequence | PBM E-score
76 | CGCCTGGA | -0.0581
77 | GACCGCAC | 0.18
78 | CGCCTCGA | 0.0565
79 | AGCGGCAA | 0.2
80 | ATCCCGGG | 0.299
81 | CTCAGAAC | -0.191
82 | AAAGTCCG | 0.466
83 | TAGCCCGA | 0.171
84 | GTCCCCGA | 0.185
85 | GATGCCGA | 0.332
86 | CCCCCGAC | 0.349
87 | AAAGGTTG | -0.192
88 | GGGGGCTA | 0.0408
89 | CAATTTTA | -0.00732
90 | ATGTGCTC | -0.151
91 | CGGAGGTC | 0.122
92 | CAATCCCG | 0.281
93 | CAGTCTAA | 0.00323
94 | AACACCTG | 0.179
95 | CTGTGCGA | -0.121
96 | CAGGCCGA | 0.153
97 | AGCCGATC | 0.0924
98 | GCCGATGA | 0.357
99 | ACGCCATG | -0.293
100 | AGGCGGTC | 0.258

Row | Sequence | PBM E-score
101 | ACGGCCGT | 0.226
102 | AGCCCGAT | 0.328
103 | AGGGGGGA | -0.38
104 | GATACTCC | 0.146
105 | GCCGCCGA | 0.329
106 | CGACTAAC | 0.00814
107 | AGTCTGGA | 0.00288
108 | CGAAAGAA | 0.0281
109 | CGACGATC | -0.058
110 | ATACTCCC | 0.339
111 | ACACCGTG | 0.416
112 | AGTGCTAA | -0.043
113 | ATTATCTA | -0.0957
114 | CGGTAGTA | 0.385
115 | CATTACCG | 0.205
116 | AACCGTGT | -0.115
117 | AATAGCAG | -0.0777
118 | GTGTCCGA | 0.231
119 | TACCGCGA | 0.324
120 | AACAGGCA | -0.186
121 | ACCCCCGA | 0.371
122 | CCCGACAA | 0.328
123 | CGGAGGGC | -0.0349
124 | ATCGCAAC | -0.0557
125 | AATGACCT | -0.0215

Row | Sequence | PBM E-score
126 | GCTTGGCC | 0.143
127 | CCCGAACC | 0.144
128 | ACCCGGGG | 0.185
129 | CCCGACGC | 0.388
130 | AAGCCCGG | 0.411
131 | AACGAACC | -0.116
132 | GGACAAAC | 0.0886
133 | ATACCTAG | -0.233
134 | GCCGGTGA | 0.316
135 | GGTATTAC | 0.386
136 | AGCTGTGA | -0.266
137 | ATTGTCCA | -0.191
138 | CGGAGCTC | 0.249
139 | ACTATTCA | -0.084
140 | CACCGACG | 0.453
141 | CGGTCCGC | 0.298
142 | AAAGCACC | 0.311
143 | ATGCCCAA | -0.116
144 | CCACCGGC | 0.322
145 | GCCGCGGA | 0.299
146 | GTCGGCAC | 0.374
147 | ATACATTC | -0.228
148 | CCAATTTA | 0.119
149 | CTCCCCGA | 0.225
150 | GAGTAGCC | -0.178

Row | Sequence | PBM E-score
151 | CGGATTTA | 0.452
152 | ATGTCCTG | -0.0717
153 | CGCCGATA | 0.36
154 | AAAGTTTG | -0.169
155 | AACGGTGT | 0.425
156 | TGCCCCAA | -0.123
157 | CTTCGGGA | 0.131
158 | TGTGCTAA | 0.0576
159 | CGGAAATA | 0.399
160 | AAAACACG | -0.0278
161 | ACTCAAGG | -0.223
162 | AGGAGCAC | -0.252
163 | ACTCCGAT | 0.344
164 | ATAATACC | 0.368
165 | CACCGACA | 0.44
166 | TGTGATAA | -0.171
167 | GCAGTTCA | -0.151
168 | AAAACACC | 0.353
169 | ACGGGGCC | 0.221
170 | CGTCTTAA | -0.0278
171 | AATACCAT | -0.0252
172 | ACTGCGAC | 0.202
173 | GTAAGCCA | -0.243
174 | CAGGCATG | -0.111
175 | ACGGGGTG | 0.286
